# According to article PMC11006913:
# Molecular target: HOXC10 (Homo sapiens, UniProt Q9NYD6 254-340)
# Test: PBM; 200 nM protein, PBS
# Conditions: dsDNA, one strand shown
# HOXC10, sequence (Q9NYD6 254-340): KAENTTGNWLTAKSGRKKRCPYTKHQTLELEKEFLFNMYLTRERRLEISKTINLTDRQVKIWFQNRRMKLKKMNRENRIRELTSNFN
row,Sequence,binding signal
1,TACTTAGA,"10.8 upbm affinity estimate (log intensity, higher = more binding, comparable within an allelic series)"
2,AAGTACCG,"11 upbm affinity estimate (log intensity, higher = more binding, comparable within an allelic series)"
3,GCGAGTCC,"10.1 upbm affinity estimate (log intensity, higher = more binding, comparable within an allelic series)"
4,TTAAATAA,"11.4 upbm affinity estimate (log intensity, higher = more binding, comparable within an allelic series)"
5,CAGAGGGA,"10.1 upbm affinity estimate (log intensity, higher = more binding, comparable within an allelic series)"
6,TATTAAGA,"11.2 upbm affinity estimate (log intensity, higher = more binding, comparable within an allelic series)"
7,CTCGGCCA,"10.1 upbm affinity estimate (log intensity, higher = more binding, comparable within an allelic series)"
8,CGTCCGCC,"9.96 upbm affinity estimate (log intensity, higher = more binding, comparable within an allelic series)"
9,TGATGGCA,"10.7 upbm affinity estimate (log intensity, higher = more binding, comparable within an allelic series)"
10,CATTAACA,"11.8 upbm affinity estimate (log intensity, higher = more binding, comparable within an allelic series)"
11,CCGGGGAA,"9.93 upbm affinity estimate (log intensity, higher = more binding, comparable within an allelic series)"
12,ATACTATA,"11.1 upbm affinity estimate (log intensity, higher = more binding, comparable within an allelic series)"

# Molecular target: ALX4 (Homo sapiens, UniProt Q9H161 200-286)
# Sequence (Q9H161 200-286): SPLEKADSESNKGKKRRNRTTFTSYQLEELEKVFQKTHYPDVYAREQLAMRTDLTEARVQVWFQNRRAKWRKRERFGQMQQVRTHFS
# Test: PBM; 200 nM protein, PBS
# Conditions: dsDNA, one strand shown
row,Sequence,binding signal
1,GAGGACCC,"7.88 upbm affinity estimate (log intensity, higher = more binding, comparable within an allelic series)"
2,TAAGTCGA,"10 upbm affinity estimate (log intensity, higher = more binding, comparable within an allelic series)"
3,AAATTAAC,"13.5 upbm affinity estimate (log intensity, higher = more binding, comparable within an allelic series)"
4,TAACGAAA,"10.6 upbm affinity estimate (log intensity, higher = more binding, comparable within an allelic series)"
5,CTACTTAC,"9.76 upbm affinity estimate (log intensity, higher = more binding, comparable within an allelic series)"
6,CAACATTA,"10.5 upbm affinity estimate (log intensity, higher = more binding, comparable within an allelic series)"
7,CCACTAAC,"10 upbm affinity estimate (log intensity, higher = more binding, comparable within an allelic series)"
8,CATTCTAA,"9.79 upbm affinity estimate (log intensity, higher = more binding, comparable within an allelic series)"
9,ATTAATTC,"13.6 upbm affinity estimate (log intensity, higher = more binding, comparable within an allelic series)"
10,ATGTCTTA,"9.38 upbm affinity estimate (log intensity, higher = more binding, comparable within an allelic series)"
11,CGAGGGCA,"8.31 upbm affinity estimate (log intensity, higher = more binding, comparable within an allelic series)"
12,AGTTAGTG,"10.4 upbm affinity estimate (log intensity, higher = more binding, comparable within an allelic series)"
13,AATGGCCT,"10.3 upbm affinity estimate (log intensity, higher = more binding, comparable within an allelic series)"
14,AAGTTTAC,"9.93 upbm affinity estimate (log intensity, higher = more binding, comparable within an allelic series)"
15,ATATAGTC,"8.99 upbm affinity estimate (log intensity, higher = more binding, comparable within an allelic series)"
16,ACATTACC,"10.7 upbm affinity estimate (log intensity, higher = more binding, comparable within an allelic series)"
17,CATTACCG,"11.2 upbm affinity estimate (log intensity, higher = more binding, comparable within an allelic series)"
18,AATACTTA,"10.5 upbm affinity estimate (log intensity, higher = more binding, comparable within an allelic series)"
19,ATAACAAG,"10.9 upbm affinity estimate (log intensity, higher = more binding, comparable within an allelic series)"
20,ATATTTAG,"10.9 upbm affinity estimate (log intensity, higher = more binding, comparable within an allelic series)"
21,ATCTAAAC,"9.7 upbm affinity estimate (log intensity, higher = more binding, comparable within an allelic series)"
22,AGGGCACC,"7.93 upbm affinity estimate (log intensity, higher = more binding, comparable within an allelic series)"
23,AAATTCGA,"10.7 upbm affinity estimate (log intensity, higher = more binding, comparable within an allelic series)"
24,CGGATAAC,"9.46 upbm affinity estimate (log intensity, higher = more binding, comparable within an allelic series)"
25,ATGAATTG,"11 upbm affinity estimate (log intensity, higher = more binding, comparable within an allelic series)"
26,AATCTCCA,"9.73 upbm affinity estimate (log intensity, higher = more binding, comparable within an allelic series)"
27,CCCATAAC,"9.61 upbm affinity estimate (log intensity, higher = more binding, comparable within an allelic series)"
28,CGAAGGCC,"8.29 upbm affinity estimate (log intensity, higher = more binding, comparable within an allelic series)"
